Our source for the outcome, Potency and activation values is PubChem BioAssay (NCATS).

Values without a mark were called inactive. Records with an inconclusive call do not appear. Calls of active or inactive are those of the source. Unless noted, calls come from the whole dose curve; as a rule, active = well fitted curve in the direction sought with a large enough effect; inconclusive = small, poorly fitted or top-dose-only effect, or another doubt; inactive = no such curve, though single readings can be large; an effect the other way counts as inactive or inconclusive.

The nature of assay [1]: Validation of Assay for Modulators of Lamin A Splicing (AID 1459; active = well fitted curve in the direction sought with a large enough effect in the signal ratio; the % refers to the signal ratio;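 note: cells exposed to compound for two days before reading; 0% is about no effect; ratio rise marks activators and ratio drop marks inhibitors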). The procedure, abridged: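 HeLa S3 lamin A-EGFP/DsRed2 stable clone, 600 cells/well, Opti-MEM 2% FBS; compounds by pin tool; 48 hrs, 37 °C/5% CO2; Acumen 488 nm scan, objects 10-100 um; GFP/RFP intensity ratio.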
Assay [2] has as its target DNA repair nuclease/redox regulator APEX1 (Homo sapiens) (UniProt P27695). Briefly: qHTS Validation Assay for Inhibitors of the Human Apurinic/apyrimidinic Endonuclease 1 (APE1) (AID 1705;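 note: TAMRA fluorescence gain over two minutes as APE1 cuts a quenched THF abasic duplex; series mostly up to about 57 µM; % is set by controls: 0 for no effect and ±100 for the full control effect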). The method, boiled down: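 qHTS, 1536-well. APE1 + cpd 15 min RT → 50 nM TAMRA/BHQ-2 THF-abasic dsDNA substrate → kinetic fluorescence, 3 reads/60 s; delta(read3−read1) = reaction progress. No-enzyme buffer = negative control.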

Assay [3] is described as follows: Counterscreen for APE1 Inhibitors: Fluorescent Dye Displacement Validation Assay (AID 1707).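 Note: plate controls were ThO with dsDNA and no compound for no effect and ThO without dsDNA for full effect.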 The method, boiled down: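 Counterscreen flags promiscuous DNA binders: compounds displacing ThO from duplex DNA (abasic THF site, 50 nM) reduce 540 nm emission (480 nm excitation). ThO 250 nM final; Tris-HCl pH 7.5 with NaCl, MgCl2 and Tween-20.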
(In general: The purpose of a counterscreen is to sort out artefacts and off-target activity.)

Assay [4] is described as follows: qHTS for differential inhibitors of proliferation of Plasmodium falciparum line 7G8 (AID 1815).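 Note: parasite growth measured after three days of incubation; plate controls were vehicle wells for no effect and reference inhibitor wells for full effect.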 For orientation: Quantitative high-throughput screening tests each substance at several concentrations.
Assay [5] can be described thus: qHTS for differential inhibitors of proliferation of Plasmodium falciparum line GB4 (AID 1816).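 Note: parasite growth measured after 72 h incubation; 0% = vehicle DMSO and -100% = reference inhibitor.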 Conditions: Potency: Plasmodium falciparum GB4 proliferation inhibition.
The nature of assay [6]: qHTS for differential inhibitors of proliferation of Plasmodium falciparum line 3D7 (AID 1876). Note: potency is the fitted concentration of half-maximal effect.
Assay [7] in a line: qHTS for differential inhibitors of proliferation of Plasmodium falciparum line D10 (AID 1877).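 Note: parasites grown with compound for 72 h before DNA staining; plate controls were vehicle wells for no effect and reference inhibitor wells for full effect.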
Assay [8] can be described thus: qHTS for differential inhibitors of proliferation of Plasmodium falciparum line Dd2 (AID 1882).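 Note: series mostly up to about 29 µM; plate controls were DMSO vehicle for no effect and 0.29 µM artemisinin for full effect; nearly all actives have a fitted effect of over 65% in size.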 Conditions: Potency: Plasmodium falciparum Dd2 proliferation inhibition. The method, boiled down: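 SYBR Green DNA fluorescence (ex 485, em 535 nm) after overnight lysis quantifies parasite growth; compound exposure lasted 72 h at 37 C on infected red cells at 2.5% hematocrit, 0.3% parasitemia (final). Artemisinin 0.29 uM and vehicle wells define normalization.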

Assay [9] in a line: qHTS for differential inhibitors of proliferation of Plasmodium falciparum line W2 (AID 1883).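 Note: parasites grown with compound for 72 h before lysis and staining.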 Note: potency is the fitted concentration of half-maximal effect. The settings on record: Potency: Plasmodium falciparum W2 proliferation inhibition.
Assay [10] can be described thus: qHTS for differential inhibitors of proliferation of Plasmodium falciparum line HB3 (AID 1886).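 Note: parasites grown with compound for 72 h before SYBR Green readout; plate controls were vehicle for no effect and reference inhibitor for full effect.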 Conditions: Potency: Plasmodium falciparum HB3 proliferation inhibition.
Assay [11] can be described thus: qHTS Assay for Modulators of Human Peripheral Myelin Protein 22 (PMP22) Expression/Activity (AID 1967; active = well fitted curve in the direction sought with a large enough effect in the signal ratio; the % refers to the signal ratio;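 note: 0% = untreated cells and 100% end not stated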). The procedure, abridged:
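Luminescence ratio of Pmp22 promoter-driven green luciferase to EF-alpha-driven red luciferase, in engineered mouse MSC80 Schwann cells, served as read-out. Compounds were incubated 24h; untreated cells defined 0% Activity; curves were classified by r2, magnitude and activity.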

The target in assay [12] is Ferritin light chain (Equus caballus) (UniProt P02791). Briefly: qHTS Validation Assay for Identification of Novel General Anesthetics (AID 2323). Note: series mostly up to about 77 µM; % is set by controls: 0 for no effect and ±100 for the full control effect. The method, boiled down: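 Fluorescence at 535 nm (excitation 380 nm) reported loss of 1-AMA binding to horse-spleen apoferritin (10 uM) in PBS with 50% saturated 1-aminoanthracene, after 10 min room-temperature incubation with compound; values from Hill fits of normalized response.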
Ferritin light chain (Equus caballus), sequence (P02791 2-175 limits assumed): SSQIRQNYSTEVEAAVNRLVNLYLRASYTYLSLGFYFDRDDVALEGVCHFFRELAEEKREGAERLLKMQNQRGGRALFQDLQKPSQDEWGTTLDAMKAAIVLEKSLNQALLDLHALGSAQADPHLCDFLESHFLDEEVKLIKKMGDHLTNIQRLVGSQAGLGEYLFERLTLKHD

For assay [13], the target named is ATP-dependent DNA helicase Q1 (Homo sapiens) (UniProt P46063). Description: qHTS Validation Assay for Inhibitors of RecQ-Like Dna Helicase 1 (RECQ1) (AID 2353).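 Note: plate controls were DMSO vehicle for no effect and enzyme-free control for full effect.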 The procedure, abridged: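 RECQ1T1 50 nM; forked duplex (20 bp + 30-nt ss tails) 200 nM, ATP 2 mM final; pH 8.0, 2 mM MgCl2, 2.5 ug/ml poly(dI-dC); 15 min compound preincubation; discontinuous kinetic read over 2 h at RT.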
ATP-dependent DNA helicase Q1 (Homo sapiens), sequence (P46063 whole entry, looked up): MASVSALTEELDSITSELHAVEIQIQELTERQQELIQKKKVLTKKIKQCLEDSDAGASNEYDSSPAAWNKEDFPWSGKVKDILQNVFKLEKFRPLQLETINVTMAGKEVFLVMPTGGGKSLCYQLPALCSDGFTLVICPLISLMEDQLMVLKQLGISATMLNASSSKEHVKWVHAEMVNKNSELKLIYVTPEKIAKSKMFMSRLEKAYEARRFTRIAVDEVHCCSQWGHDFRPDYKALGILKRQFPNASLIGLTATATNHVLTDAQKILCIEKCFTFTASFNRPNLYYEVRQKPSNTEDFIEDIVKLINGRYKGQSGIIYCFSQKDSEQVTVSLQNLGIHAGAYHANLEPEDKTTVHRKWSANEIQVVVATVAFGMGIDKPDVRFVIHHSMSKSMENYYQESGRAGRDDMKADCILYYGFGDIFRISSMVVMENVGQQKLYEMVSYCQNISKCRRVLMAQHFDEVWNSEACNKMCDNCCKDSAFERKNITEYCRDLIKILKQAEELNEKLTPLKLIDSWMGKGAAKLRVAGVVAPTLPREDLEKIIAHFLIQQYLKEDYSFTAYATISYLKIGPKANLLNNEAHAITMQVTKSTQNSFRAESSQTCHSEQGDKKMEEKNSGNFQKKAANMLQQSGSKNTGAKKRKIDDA

The nature of assay [14]: Validation screen for small molecules that induce DNA re-replication in MCF 10A normal breast cells (AID 463097). Note: 0% is about no effect; nearly all actives have a fitted effect of over 60% in size. The method, boiled down:
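Image-based qHTS: normal breast cells are incubated with compound for 48 hr, stained with Hoechst, and scanned for total nuclear fluorescence. Compounds raising the fraction of nuclei with elevated DNA content count as re-replication inducers.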

The nature of assay [15]: Quantitative high throughput screen for delayed death inhibitors of the malarial parasite plastid, 96 hour incubation (AID 488745). Note: nearly all actives have a fitted effect of over 70% in size. Note: potency is the fitted concentration of half-maximal effect. The method, boiled down: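 Readout is firefly luciferase luminescence from an integrated reporter in P. falciparum; lower signal marks inhibited growth. Cultures at 2% hematocrit and 0.1% parasitemia were treated with compound across two generations (96 h, 37 C, 5% CO2).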

A short description of assay [16]: Quantitative high throughput screen for delayed death inhibitors of the malarial parasite plastid, 48 hour incubation (AID 488752). Note: nearly all actives have a fitted effect of over 65% in size. Note: potency is the fitted concentration of half-maximal effect. The method, boiled down: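 First, compound was pinned into RPMI 1640 medium containing 0.5% Albumax. Next, reporter-parasite-infected erythrocytes were added to 2% hematocrit and 0.1% parasitemia. After 48 h at 37 C under 5% CO2, luciferase detection reagent was added and luminescence read.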

Assay [17] concerns the target M-phase phosphoprotein 8 (Homo sapiens) (UniProt Q99549). Description: qHTS Validation Assay for Inhibitors for MPP8 Chromodomain Interactions with Methylated Histone Tails (AID 488949).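 Note: 50 nM MPP8 with 50 nM peptide preformed then compounds added for 30 min; AlphaScreen signal from MPP8 chromodomain bound to biotinylated H3K9me3 peptide; top concentration of the series differs between compounds; % is set by controls: 0 for no effect and ±100 for the full control effect; nearly all actives have a fitted effect of over 55% in size.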 The procedure, abridged:
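50 nM MPP8 + 50 nM b-H3K9me3 peptide, PBS pH 7.4/0.01% Tween-20, 30 min RT; + cpd 30 min RT; + AlphaScreen donor/Ni-chelate acceptor beads 10 ug/mL final, 30 min dark; luminescence read.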

For assay [18], the target named is Thyrotropin-releasing hormone receptor (Homo sapiens) (UniProt P34981). Briefly: qHTS for Small Molecule Agonists and Allosteric Enhancers of Human TRH Receptor: Validation Screen for Agonists (AID 493127;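 active = calcium activation more than 3 SD above the typical response in the agonist read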;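 note: intracellular calcium rise by fluo-8 fluorescence before TRH EC20 addition; 0% is about no effect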). The settings on record: TRH receptor agonist cell assay; at 2 µM; hits give high values. The method, boiled down: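 Compounds are added by online pintool to dye-loaded TRHR cells while fluorescence is recorded every second. A rise in calcium signal during the agonist read marks activation; a later 10 nM TRH addition (EC20) serves the separate enhancer mode.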
Thyrotropin-releasing hormone receptor (Homo sapiens), sequence (P34981 whole entry, looked up): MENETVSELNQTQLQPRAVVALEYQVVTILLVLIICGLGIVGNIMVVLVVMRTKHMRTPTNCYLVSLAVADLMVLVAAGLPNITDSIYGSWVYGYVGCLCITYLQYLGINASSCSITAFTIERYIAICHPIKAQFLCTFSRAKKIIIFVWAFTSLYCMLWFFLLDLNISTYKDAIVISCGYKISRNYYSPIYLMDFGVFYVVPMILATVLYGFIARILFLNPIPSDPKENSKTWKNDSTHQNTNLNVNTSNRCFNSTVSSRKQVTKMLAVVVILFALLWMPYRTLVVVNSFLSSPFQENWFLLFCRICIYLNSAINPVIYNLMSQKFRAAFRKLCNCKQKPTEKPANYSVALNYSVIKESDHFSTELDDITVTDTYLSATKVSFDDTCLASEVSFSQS

Assay [19] addresses Galactokinase (Homo sapiens) (UniProt P51570). Description: qHTS Validation Assay for Inhibitors of Human Galactokinase (GALK) (AID 493189). Note: 0% is about no effect. The procedure, abridged:
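5 nM GALK / 100 uM galactose / 35 uM ATP, 20 mM HEPES pH8.0, 5 mM MgCl2, 60 mM NaCl, 1 mM DTT, 0.01% BSA (final). RT 1 h; Kinase-Glo Plus luminescence.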

Assay [20] in a line: Validation screen for small molecules that induce DNA re-replication in SW480 colon adenocarcinoma cells (AID 504364). Note: 0% is about no effect. The method, boiled down:
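Image-based qHTS: compounds were incubated with SW480 cells for 48 hr, nuclei stained with Hoechst, and per-nucleus fluorescence intensity scanned to flag cells with excess DNA content.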

For assay [21], the target named is Calcium and integrin-binding protein 1 (Homo sapiens) (UniProt Q99828). Briefly: Confirmatory qHTS for Identification of Calcium Integrin Binding Protein 1 (CIB1) Competitor (AID 1508617). Note: % is set by controls: 0 for no effect and ±100 for the full control effect; nearly all actives have a fitted effect of over 65% in size. The method, boiled down:
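Compounds at up to 114 uM final met 1 uM GST-tagged CIB1 for 15 min at room temperature (HEPES pH 7.4, 5 mM CaCl2). FITC-labelled alphaIIb peptide, 100 nM, added; polarization read after 15 min more.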

Assay [22] concerns the target Thyrotropin receptor (Homo sapiens) (UniProt P16473). Description: qHTS Assay for Antagonists of the Thyroid Stimulating Hormone Receptor (AID 488980). Note: series mostly up to about 58 µM; 0% is about no effect. The method, boiled down: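 Readout is cAMP by HTRF competition between cellular cAMP and cAMP-d2 for a cryptate-labelled antibody. Antagonism was assessed in TSHR-transfected HEK293 cells stimulated with 4 nM TSH (EC80, final) in the presence of RO 20-1724.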

Galactokinase (Homo sapiens), sequence (P51570 whole entry, looked up): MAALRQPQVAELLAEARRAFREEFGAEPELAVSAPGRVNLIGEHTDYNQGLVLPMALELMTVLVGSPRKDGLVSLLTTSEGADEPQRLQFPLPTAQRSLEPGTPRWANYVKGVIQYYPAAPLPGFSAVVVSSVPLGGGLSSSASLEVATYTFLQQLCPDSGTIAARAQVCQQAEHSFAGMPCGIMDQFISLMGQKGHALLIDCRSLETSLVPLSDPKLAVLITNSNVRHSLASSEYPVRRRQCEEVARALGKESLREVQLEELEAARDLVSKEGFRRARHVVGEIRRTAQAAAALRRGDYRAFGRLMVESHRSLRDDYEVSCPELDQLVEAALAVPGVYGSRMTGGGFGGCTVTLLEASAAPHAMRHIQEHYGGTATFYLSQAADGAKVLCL
M-phase phosphoprotein 8 (Homo sapiens), sequence (Q99549 whole entry, looked up): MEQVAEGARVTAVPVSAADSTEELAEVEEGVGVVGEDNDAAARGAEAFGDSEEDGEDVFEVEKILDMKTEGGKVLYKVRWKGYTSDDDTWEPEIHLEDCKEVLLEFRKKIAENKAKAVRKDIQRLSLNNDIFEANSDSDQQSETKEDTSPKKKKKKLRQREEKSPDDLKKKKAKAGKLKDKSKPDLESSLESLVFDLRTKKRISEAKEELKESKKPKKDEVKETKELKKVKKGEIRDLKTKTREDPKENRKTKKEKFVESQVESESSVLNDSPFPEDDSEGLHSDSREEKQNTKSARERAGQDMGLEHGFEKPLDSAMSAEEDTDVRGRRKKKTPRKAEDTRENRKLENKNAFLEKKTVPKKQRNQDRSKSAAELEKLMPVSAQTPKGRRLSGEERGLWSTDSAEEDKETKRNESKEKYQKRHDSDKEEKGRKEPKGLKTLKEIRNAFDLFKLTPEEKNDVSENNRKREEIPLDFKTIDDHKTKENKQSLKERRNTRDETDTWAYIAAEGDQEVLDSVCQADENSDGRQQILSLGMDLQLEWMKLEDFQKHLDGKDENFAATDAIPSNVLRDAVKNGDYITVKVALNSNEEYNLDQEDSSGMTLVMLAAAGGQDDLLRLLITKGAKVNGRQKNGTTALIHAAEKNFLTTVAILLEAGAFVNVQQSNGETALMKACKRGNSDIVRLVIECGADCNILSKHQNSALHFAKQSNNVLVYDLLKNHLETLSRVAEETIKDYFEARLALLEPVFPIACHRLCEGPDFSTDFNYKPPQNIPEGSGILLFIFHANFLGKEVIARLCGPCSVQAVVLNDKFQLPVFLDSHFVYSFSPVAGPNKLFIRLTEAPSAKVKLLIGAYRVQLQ
DNA repair nuclease/redox regulator APEX1 (Homo sapiens), sequence (P27695 whole entry, looked up): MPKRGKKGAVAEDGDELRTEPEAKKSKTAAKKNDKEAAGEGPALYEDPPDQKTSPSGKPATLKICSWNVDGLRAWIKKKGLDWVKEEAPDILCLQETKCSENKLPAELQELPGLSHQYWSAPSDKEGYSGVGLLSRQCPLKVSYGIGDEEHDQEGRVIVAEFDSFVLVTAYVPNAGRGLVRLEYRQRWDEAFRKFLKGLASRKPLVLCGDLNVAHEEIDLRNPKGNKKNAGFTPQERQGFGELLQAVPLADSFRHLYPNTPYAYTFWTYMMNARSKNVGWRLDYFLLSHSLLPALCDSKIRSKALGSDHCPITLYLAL
Thyrotropin receptor (Homo sapiens), sequence (P16473 whole entry, looked up): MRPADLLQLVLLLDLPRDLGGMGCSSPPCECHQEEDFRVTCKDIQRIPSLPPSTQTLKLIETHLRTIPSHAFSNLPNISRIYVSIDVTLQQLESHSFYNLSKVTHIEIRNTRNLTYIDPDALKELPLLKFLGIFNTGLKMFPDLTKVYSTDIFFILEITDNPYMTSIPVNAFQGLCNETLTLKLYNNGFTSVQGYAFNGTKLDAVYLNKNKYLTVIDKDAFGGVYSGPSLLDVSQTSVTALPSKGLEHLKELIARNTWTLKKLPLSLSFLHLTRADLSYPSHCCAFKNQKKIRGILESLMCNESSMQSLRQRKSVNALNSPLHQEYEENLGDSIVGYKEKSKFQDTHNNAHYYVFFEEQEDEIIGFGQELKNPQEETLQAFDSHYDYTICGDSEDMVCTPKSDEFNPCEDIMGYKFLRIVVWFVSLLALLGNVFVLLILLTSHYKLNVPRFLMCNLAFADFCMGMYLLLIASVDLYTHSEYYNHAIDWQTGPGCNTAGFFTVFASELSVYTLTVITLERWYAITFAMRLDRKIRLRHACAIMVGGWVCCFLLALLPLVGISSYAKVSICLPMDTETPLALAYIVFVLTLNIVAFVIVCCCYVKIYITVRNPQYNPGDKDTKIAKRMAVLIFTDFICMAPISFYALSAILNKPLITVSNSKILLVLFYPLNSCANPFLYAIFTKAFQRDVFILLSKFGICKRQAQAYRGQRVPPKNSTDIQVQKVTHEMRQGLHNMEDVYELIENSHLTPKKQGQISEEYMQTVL
Calcium and integrin-binding protein 1 (Homo sapiens), sequence (Q99828 whole entry, looked up): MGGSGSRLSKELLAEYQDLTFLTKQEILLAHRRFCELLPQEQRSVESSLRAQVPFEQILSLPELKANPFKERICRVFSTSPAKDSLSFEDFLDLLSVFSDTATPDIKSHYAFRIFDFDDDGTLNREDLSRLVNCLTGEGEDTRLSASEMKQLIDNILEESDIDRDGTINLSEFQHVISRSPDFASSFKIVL

In the case of `CSc1nc(N)c2ncn([C@@H]3O[C@H](COP(=O)(O)OP(=O)(O)O)[C@H](O)[C@H]3O)c2n1`, the molecule was called inactive in assay [1], in assay [11], in assay [12], in [14], in assay [19] and in assay [20]. Further, the Potency entry in assay [2], in assay [3], in [4], in assay [5], in [6] and in assay [7] was “inactive” in each case. Also, the Potency entry in [8], in assay [9], in assay [10], in assay [13], in assay [15] and in assay [16] was “inactive” throughout. The Potency result in assay [17] is “inactive”. In [18], the activation was 17.3%.
Consider `Cc1ccc(OCCn2c(CCNC(=O)c3ccsc3)nc3ccccc32)cc1`, for which the Potency entry in assay [21] was “inactive”.
As for `CN(C)C1C(=O)C(C(N)=O)=C(O)[C@@]2(O)C(=O)C3=C(O)c4c(O)ccc(Cl)c4[C@@H](O)C3C[C@@H]12` (stereo not given in full), the outcome in [1], in assay [11], in [12], in [22] and in assay [19] was inactive. Further, the Potency entry in assay [2], in assay [3], in assay [13] and in assay [17] was “inactive” each time. Further, the Potency in assay [6] is 794 nM (active); in [9], 891 nM (active); in assay [15], 738 nM (active); in assay [16], 6570 nM (active). The activation in assay [18] was 1.62%.
